{
  "source": "the supplement of paper PMC11006884",
  "note": "Targets with a hit are over-represented here; the source holds about 6,500 in all. About 2% of all pairs of compound and target were hits. A number with no mark means an inactive call.",
  "data": [
    {"compound": "COC(=O)C#Cc1ccccc1 [methyl 3-phenylpropiolate]", "test": "log2 ratio of iodoacetamide-alkyne labeling of the cysteine site, DMSO over compound (competition); higher = stronger covalent engagement of the cysteine by the compound, active = 1 or more", "details": "500 µM; treatment time 1 h; system: HEK293T cell lysate", "how_it_was_run": "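For each cysteine, the log2 competition ratio is mean control-channel reporter intensity over mean compound-channel reporter intensity. HEK293T lysate (2 mg/mL) was exposed to vehicle or electrophile (500 µM, 1 h, ambient temperature), labelled with iodoacetamide alkyne (1 h), clicked to sCIP-TMT reagents, digested overnight with trypsin at 37 °C, streptavidin-enriched and analysed by Orbitrap Eclipse LC-MS/MS with FAIMS and FragPipe. Cysteines quantified in only one of three replicates, each with duplicate channels, were excluded.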", "values": [
      {"target": "DSP C3 (UniProt P15924)", "log2 ratio of iodoacetamide-alkyne labeling": "1.14 (active)"},
      {"target": "HNRNPM C694 (UniProt P52272)", "log2 ratio of iodoacetamide-alkyne labeling": 0.0717},
      {"target": "MFN2 C348 (UniProt O95140)", "sequence (O95140 whole entry, looked up)": "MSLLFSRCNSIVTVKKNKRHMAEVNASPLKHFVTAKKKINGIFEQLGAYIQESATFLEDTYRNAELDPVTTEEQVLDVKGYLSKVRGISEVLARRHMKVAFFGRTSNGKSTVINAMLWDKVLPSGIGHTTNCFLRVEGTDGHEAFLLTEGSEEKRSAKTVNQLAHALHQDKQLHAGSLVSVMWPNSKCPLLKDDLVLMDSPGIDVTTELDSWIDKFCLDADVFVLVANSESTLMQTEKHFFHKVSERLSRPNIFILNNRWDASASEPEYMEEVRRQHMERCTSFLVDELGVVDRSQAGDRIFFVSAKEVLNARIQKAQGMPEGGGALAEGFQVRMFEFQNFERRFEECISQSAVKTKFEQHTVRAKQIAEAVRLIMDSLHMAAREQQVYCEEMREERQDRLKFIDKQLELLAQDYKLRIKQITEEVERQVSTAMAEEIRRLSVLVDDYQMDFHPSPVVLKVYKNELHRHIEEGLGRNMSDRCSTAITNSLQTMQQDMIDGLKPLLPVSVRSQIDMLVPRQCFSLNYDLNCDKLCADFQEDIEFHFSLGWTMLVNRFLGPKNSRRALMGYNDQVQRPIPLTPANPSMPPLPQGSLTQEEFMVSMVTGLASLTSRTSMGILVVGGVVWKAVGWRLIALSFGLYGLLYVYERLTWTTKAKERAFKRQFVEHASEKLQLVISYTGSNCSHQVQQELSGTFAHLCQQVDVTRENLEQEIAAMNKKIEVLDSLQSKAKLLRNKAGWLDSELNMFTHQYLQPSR", "log2 ratio of iodoacetamide-alkyne labeling": -0.0549},
      {"target": "MSN C284 (UniProt P26038)", "log2 ratio of iodoacetamide-alkyne labeling": -0.16},
      {"target": "NT5C2 C181 (UniProt P49902)", "sequence (P49902 whole entry)": "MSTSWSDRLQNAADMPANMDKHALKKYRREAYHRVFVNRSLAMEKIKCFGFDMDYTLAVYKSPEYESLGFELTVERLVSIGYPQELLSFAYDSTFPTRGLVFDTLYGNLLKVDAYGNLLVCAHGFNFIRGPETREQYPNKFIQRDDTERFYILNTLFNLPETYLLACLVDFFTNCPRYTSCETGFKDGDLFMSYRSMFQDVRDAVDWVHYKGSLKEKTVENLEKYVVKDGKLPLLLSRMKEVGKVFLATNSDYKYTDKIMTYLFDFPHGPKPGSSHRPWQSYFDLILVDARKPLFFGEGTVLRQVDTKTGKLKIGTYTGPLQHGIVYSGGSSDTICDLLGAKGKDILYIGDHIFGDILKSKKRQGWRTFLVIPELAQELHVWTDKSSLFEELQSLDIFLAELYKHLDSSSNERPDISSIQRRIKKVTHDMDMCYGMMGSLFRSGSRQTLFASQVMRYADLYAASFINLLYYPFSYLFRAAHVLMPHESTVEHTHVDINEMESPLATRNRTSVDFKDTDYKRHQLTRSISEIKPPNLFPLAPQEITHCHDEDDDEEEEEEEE", "log2 ratio of iodoacetamide-alkyne labeling": 0.0722},
      {"target": "SSB C18 (UniProt P05455)", "sequence (P05455 whole entry, looked up)": "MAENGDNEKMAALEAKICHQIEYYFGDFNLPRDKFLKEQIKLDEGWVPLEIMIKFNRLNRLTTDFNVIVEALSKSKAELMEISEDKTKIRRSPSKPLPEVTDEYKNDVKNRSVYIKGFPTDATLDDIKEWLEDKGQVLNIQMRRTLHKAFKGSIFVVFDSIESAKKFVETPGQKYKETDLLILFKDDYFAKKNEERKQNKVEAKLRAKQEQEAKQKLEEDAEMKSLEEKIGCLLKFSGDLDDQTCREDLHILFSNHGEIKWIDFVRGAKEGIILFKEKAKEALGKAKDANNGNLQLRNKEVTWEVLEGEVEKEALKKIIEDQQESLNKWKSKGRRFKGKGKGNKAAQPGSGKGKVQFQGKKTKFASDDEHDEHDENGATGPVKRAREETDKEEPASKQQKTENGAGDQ", "log2 ratio of iodoacetamide-alkyne labeling": -0.139},
      {"target": "CBX5 C133 (UniProt P45973)", "log2 ratio of iodoacetamide-alkyne labeling": 0.17},
      {"target": "ACADSB C175 (UniProt P45954)", "log2 ratio of iodoacetamide-alkyne labeling": 0.109},
      {"target": "EEF2 C557 (UniProt P13639)", "log2 ratio of iodoacetamide-alkyne labeling": -0.298},
      {"target": "CAPZB C206 (UniProt P47756)", "log2 ratio of iodoacetamide-alkyne labeling": 0.316},
      {"target": "ALDOA C202 (UniProt P04075)", "log2 ratio of iodoacetamide-alkyne labeling": -0.0261},
      {"target": "PYGB C326 (UniProt P11216)", "log2 ratio of iodoacetamide-alkyne labeling": 0.332},
      {"target": "TMPO C570 (UniProt P42166)", "log2 ratio of iodoacetamide-alkyne labeling": "1.16 (active)"},
      {"target": "HSPA4L C421 (UniProt O95757)", "log2 ratio of iodoacetamide-alkyne labeling": -0.0563},
      {"target": "MAP4K4 C202 (UniProt O95819)", "log2 ratio of iodoacetamide-alkyne labeling": 0.624},
      {"target": "PDHB C306 (UniProt P11177)", "log2 ratio of iodoacetamide-alkyne labeling": -0.122},
      {"target": "OAT C306 (UniProt P04181)", "log2 ratio of iodoacetamide-alkyne labeling": 0.00204},
      {"target": "HSP90AB1 C521 (UniProt P08238)", "log2 ratio of iodoacetamide-alkyne labeling": 0.298},
      {"target": "RPL4 C96 (UniProt P36578)", "log2 ratio of iodoacetamide-alkyne labeling": "1.24 (active)"},
      {"target": "CAMLG C123 (UniProt P49069)", "sequence (P49069 whole entry)": "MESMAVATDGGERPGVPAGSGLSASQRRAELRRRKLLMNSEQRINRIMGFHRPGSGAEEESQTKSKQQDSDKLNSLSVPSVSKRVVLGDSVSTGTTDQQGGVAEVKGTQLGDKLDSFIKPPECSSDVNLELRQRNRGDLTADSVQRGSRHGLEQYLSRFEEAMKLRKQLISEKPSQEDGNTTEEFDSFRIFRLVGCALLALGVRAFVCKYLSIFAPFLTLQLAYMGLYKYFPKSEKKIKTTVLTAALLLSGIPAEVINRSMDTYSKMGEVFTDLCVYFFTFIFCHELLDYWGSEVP", "log2 ratio of iodoacetamide-alkyne labeling": 0.308},
      {"target": "UniProt P14618_C424", "log2 ratio of iodoacetamide-alkyne labeling": -0.246},
      {"target": "RANBP2 C3071 (UniProt P49792)", "log2 ratio of iodoacetamide-alkyne labeling": 0.0882},
      {"target": "UniProt P28482_C254", "log2 ratio of iodoacetamide-alkyne labeling": -0.0158},
      {"target": "ANXA7 C285 (UniProt P20073)", "log2 ratio of iodoacetamide-alkyne labeling": 0.0794},
      {"target": "ACAA1 C123 (UniProt P09110)", "sequence (P09110 whole entry, looked up)": "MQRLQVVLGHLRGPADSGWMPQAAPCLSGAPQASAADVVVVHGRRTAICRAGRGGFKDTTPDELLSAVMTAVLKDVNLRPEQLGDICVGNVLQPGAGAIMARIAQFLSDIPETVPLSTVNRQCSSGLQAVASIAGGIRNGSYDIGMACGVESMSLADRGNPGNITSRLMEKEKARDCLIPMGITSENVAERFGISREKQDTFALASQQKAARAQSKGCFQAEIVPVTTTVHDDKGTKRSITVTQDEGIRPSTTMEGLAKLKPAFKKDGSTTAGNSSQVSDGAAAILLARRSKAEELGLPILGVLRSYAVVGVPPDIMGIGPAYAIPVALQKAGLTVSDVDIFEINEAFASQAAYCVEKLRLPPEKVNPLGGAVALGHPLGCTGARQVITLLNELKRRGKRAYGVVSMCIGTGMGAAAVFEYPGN", "log2 ratio of iodoacetamide-alkyne labeling": -0.0075},
      {"target": "UniProt P17812_C218", "log2 ratio of iodoacetamide-alkyne labeling": -0.193},
      {"target": "HCFC1 C1895 (UniProt P51610)", "log2 ratio of iodoacetamide-alkyne labeling": "1.09 (active)"},
      {"target": "PGLS C32 (UniProt O95336)", "log2 ratio of iodoacetamide-alkyne labeling": 0.724},
      {"target": "HSPA4 C417 (UniProt P34932)", "log2 ratio of iodoacetamide-alkyne labeling": 0.208},
      {"target": "LATS1 C885 (UniProt O95835)", "log2 ratio of iodoacetamide-alkyne labeling": 0.423},
      {"target": "HSPD1 C442 (UniProt P10809)", "log2 ratio of iodoacetamide-alkyne labeling": "1.2 (active)"},
      {"target": "HCFC1 C1872 (UniProt P51610)", "log2 ratio of iodoacetamide-alkyne labeling": "1.32 (active)"},
      {"target": "RANBP2 C1335 (UniProt P49792)", "log2 ratio of iodoacetamide-alkyne labeling": 0.226},
      {"target": "RPL3 C253 (UniProt P39023)", "log2 ratio of iodoacetamide-alkyne labeling": 0.582},
      {"target": "RNH1 C75 (UniProt P13489)", "log2 ratio of iodoacetamide-alkyne labeling": 0.145},
      {"target": "G6PD C385 (UniProt P11413)", "log2 ratio of iodoacetamide-alkyne labeling": 0.327},
      {"target": "FLNA C1453 (UniProt P21333)", "sequence (P21333 whole entry, looked up)": "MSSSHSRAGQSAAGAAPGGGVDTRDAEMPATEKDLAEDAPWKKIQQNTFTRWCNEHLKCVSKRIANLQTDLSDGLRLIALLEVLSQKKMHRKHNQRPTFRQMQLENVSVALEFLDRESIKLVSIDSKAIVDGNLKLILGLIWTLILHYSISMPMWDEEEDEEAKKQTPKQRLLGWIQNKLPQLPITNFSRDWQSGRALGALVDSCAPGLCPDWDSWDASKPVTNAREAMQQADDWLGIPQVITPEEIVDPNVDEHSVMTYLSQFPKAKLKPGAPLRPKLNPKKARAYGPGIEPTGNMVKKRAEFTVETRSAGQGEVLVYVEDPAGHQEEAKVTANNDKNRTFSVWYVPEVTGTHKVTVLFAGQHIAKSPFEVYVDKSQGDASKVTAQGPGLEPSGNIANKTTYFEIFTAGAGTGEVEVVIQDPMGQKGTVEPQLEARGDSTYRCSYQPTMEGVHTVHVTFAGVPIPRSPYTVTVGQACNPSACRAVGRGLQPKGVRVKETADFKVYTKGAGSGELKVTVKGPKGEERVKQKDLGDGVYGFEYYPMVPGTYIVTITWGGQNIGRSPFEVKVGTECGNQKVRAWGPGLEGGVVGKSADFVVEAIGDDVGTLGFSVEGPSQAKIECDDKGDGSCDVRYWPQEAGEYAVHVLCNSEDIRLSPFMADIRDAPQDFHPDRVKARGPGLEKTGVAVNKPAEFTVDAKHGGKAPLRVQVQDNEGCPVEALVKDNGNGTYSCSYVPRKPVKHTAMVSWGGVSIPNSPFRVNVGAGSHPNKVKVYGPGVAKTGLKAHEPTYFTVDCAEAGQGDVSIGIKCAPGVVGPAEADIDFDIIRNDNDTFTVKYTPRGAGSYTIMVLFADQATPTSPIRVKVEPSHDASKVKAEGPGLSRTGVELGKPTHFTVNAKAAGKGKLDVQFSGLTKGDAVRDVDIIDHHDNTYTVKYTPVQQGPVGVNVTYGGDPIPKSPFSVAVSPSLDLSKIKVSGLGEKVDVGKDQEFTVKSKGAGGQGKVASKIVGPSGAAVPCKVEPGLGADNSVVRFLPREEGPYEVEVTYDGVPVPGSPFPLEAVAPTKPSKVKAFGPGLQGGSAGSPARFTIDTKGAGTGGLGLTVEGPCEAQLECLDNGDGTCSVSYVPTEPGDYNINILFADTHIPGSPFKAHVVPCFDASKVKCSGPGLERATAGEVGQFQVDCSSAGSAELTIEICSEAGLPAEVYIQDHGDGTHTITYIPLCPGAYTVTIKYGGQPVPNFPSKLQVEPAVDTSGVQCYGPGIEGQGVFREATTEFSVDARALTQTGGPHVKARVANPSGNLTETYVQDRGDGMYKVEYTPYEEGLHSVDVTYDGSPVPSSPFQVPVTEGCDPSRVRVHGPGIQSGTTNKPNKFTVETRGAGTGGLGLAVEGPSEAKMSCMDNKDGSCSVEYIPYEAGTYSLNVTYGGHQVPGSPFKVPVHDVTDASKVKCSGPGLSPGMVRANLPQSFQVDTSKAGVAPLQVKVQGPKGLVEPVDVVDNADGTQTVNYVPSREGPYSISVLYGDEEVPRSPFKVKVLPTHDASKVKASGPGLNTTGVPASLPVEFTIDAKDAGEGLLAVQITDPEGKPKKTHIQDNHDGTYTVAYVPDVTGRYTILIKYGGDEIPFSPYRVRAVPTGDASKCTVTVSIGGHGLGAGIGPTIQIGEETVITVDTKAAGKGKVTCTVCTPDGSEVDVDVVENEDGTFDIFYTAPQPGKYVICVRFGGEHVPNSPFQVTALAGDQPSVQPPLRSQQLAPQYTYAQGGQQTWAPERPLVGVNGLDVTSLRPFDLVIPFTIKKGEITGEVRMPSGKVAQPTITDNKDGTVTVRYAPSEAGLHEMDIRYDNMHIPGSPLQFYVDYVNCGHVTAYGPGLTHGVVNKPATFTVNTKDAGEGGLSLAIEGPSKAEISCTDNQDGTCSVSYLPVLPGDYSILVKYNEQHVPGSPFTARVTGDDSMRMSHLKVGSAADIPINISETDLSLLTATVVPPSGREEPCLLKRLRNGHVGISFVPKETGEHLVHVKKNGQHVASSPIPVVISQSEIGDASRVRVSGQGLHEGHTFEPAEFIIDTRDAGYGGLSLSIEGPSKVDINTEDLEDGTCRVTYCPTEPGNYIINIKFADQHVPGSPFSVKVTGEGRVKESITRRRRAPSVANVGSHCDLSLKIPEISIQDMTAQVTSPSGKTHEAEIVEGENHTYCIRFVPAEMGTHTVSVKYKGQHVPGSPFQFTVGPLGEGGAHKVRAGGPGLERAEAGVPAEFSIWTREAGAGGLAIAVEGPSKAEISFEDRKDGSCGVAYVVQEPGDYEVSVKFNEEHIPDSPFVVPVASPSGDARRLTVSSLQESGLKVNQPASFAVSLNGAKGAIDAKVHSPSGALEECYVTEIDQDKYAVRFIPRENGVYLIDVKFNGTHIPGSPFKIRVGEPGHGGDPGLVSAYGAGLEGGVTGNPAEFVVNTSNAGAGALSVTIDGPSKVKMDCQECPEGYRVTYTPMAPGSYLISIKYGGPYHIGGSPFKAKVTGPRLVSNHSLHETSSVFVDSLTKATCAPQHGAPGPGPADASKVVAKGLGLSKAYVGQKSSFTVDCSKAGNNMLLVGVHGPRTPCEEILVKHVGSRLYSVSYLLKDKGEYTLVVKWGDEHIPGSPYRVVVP", "log2 ratio of iodoacetamide-alkyne labeling": 0.357}
    ]}
  ]
}
